Test results from PubChem BioAssay (EPA / NIEHS).
Results filed as inconclusive are left out. Calls of active or inactive are those of the source. The calls were made as follows, unless noted: active = hit-call score of the fitted dose curve at least 0.9, where 1 is the maximum; inactive = score below 0.9.

What was measured:
[1] = ATG_TAL_CIS: Attagene CIS-FACTORIAL HepG2 Assay for human TAL Basal Promoter (AID 2282966); details: HepG2 Attagene cis-factorial TAL promoter reporter; actives raise or lower the signal;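 also: background control endpoint measuring basal TAL promoter reporter mRNA not a specific factor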
Method in brief: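 Background-control endpoint: basal TAL promoter reporter transcripts in transiently transfected HepG2, measured 24 h after dosing. Read-out by RT-PCR with fluorescent primer extension and capillary electrophoresis; gain or loss of signal fitted relative to DMSO.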

[2] = ATG_TGFb_CIS: Attagene CIS-FACTORIAL HepG2 Assay for human Transforming Growth Factor (TGF) (AID 2282967); details: HepG2 Attagene CIS TGFb reporter, mRNA transcription; actives raise or lower the signal
Method in brief: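 Multiplexed cis-reporter HepG2 system, 24 h treatment; mRNA induction read by fluorescence after RT-PCR and CE; DMSO negative control, bidirectional curve fitting.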

[3] = ATG_VDRE_CIS: Attagene CIS-FACTORIAL HepG2 Assay for human Vitamin D Receptor Element (VDRE) (AID 2282968); details: HepG2 VDRE cis-reporter transcription, actives raise or lower the signal
Method in brief: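 Transfected HepG2 reporter cells, chemical treatment 24 h. RNA isolated, cDNA amplified with reporter-specific primers, products analysed by capillary electrophoresis. Endpoint fitted in both directions versus DMSO.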

[4] = molecular target: Steroid hormone receptor ERR1 (Homo sapiens) (UniProt P11474); assay: ATG_ERRa_TRANS: Attagene TRANS-FACTORIAL HepG2 Assay for human Estrogen-Related Receptor alpha (ERRa) (AID 2282971; active = hit-call score of the fitted dose curve at least 0.9, where 1 is the maximum); details: HepG2 Attagene TRANS reporter, ERRa transactivation
Method in brief: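 Reporter transcripts from ERRa-Gal4 chimera activity measured in transiently transfected human HepG2 cells 24 hours after dosing, using RT-PCR with 6-FAM primer extension, HpaI digestion and capillary electrophoresis; DMSO is baseline.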

[5] = molecular target: X-box-binding protein 1 (Homo sapiens) (UniProt P17861); assay: ATG_Xbp1_CIS: Attagene CIS-FACTORIAL HepG2 Assay for human X-box Binding Protein 1 (XBP1) (AID 2282972); details: HepG2 XBP1 cis-element reporter, Attagene multiplex; actives raise or lower the signal
Method in brief: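 Read-out: fluorescent reporter mRNA fragments resolved by capillary electrophoresis after RT-PCR. Human HepG2 liver cells carried transfected cis-promoter reporter units and were exposed to chemicals for 24 hours. Gain or loss of signal fitted relative to DMSO baseline.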

[6] = ATG_M_19_TRANS: Attagene TRANS-FACTORIAL HepG2 Assay for M19 Transcription Factor (Internal Marker) (AID 2282974; active = hit-call score of the fitted dose curve at least 0.9, where 1 is the maximum); details: HepG2 Attagene TRANS-FACTORIAL M19 internal marker reporter
Method in brief: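 Measured here: internal-marker reporter transcript from HepG2 cells transfected with MRTUs, harvested at 24 h. cDNA PCR products were 6-FAM labelled by primer extension, cut with HpaI for 2 h at 37 C, and resolved by CE.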

[7] = ATG_GAL4_TRANS: Attagene TRANS-FACTORIAL HepG2 Assay for GAL4 (Internal Marker) (AID 2282976; active = hit-call score of the fitted dose curve at least 0.9, where 1 is the maximum); details: HepG2 Attagene TRANS GAL4 internal marker reporter
Method in brief: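 In transfected human HepG2 liver cells dosed 24 h, GAL4 reporter mRNA serves as a baseline marker. Detection by RT-PCR with fluorescent capillary electrophoresis, activity fitted upward relative to DMSO.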

[8] = molecular target: Glucocorticoid receptor (Homo sapiens) (UniProt P04150); assay: ATG_GR_TRANS: Attagene TRANS-FACTORIAL HepG2 Assay for human Glucocorticoid Receptor (GR) (AID 2282978; active = hit-call score of the fitted dose curve at least 0.9, where 1 is the maximum;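 also: activators score as hits since higher reporter transcript over DMSO is fitted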); details: HepG2 Attagene TRANS GR reporter, mRNA transcription
Method in brief: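 Measurement of GAL4-UAS-driven reporter mRNA in human HepG2 liver cells 24 h post-dosing, using RT-PCR with fluorescent labelling and capillary electrophoresis; the transfected constructs report exogenous NR-GAL4 chimera activity, fitted upward against DMSO.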

[9] = ATG_M_06_TRANS: Attagene TRANS-FACTORIAL HepG2 Assay for M06 Transcription Factor (Internal Marker) (AID 2282983; active = hit-call score of the fitted dose curve at least 0.9, where 1 is the maximum;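 also: reporter transcript level by RT-PCR then capillary electrophoresis fluorescence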); details: HepG2 Attagene TRANS M06 internal marker reporter
Method in brief: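 Background-control reporter readout: after 24 h chemical exposure of transiently transfected HepG2 (GAL4-UAS reporter units), mRNA quantified by RT-PCR with fluorescent labeling and capillary electrophoresis. Gain-of-signal fitting against DMSO baseline.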

[10] = ATG_M_32_TRANS: Attagene TRANS-FACTORIAL HepG2 Assay for M32 Transcription Factor (Internal Marker) (AID 2282984; active = hit-call score of the fitted dose curve at least 0.9, where 1 is the maximum); details: HepG2 Attagene TRANS M32 internal marker reporter
Method in brief: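 Fluorescence-detected mRNA induction, HepG2 liver cells, 24 h after dosing. Multiple GAL4-UAS reporter units introduced by transient transfection; background-control endpoint analysed for gain of signal against DMSO.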

[11] = molecular target: Transcriptional activator Myb (Homo sapiens) (UniProt P10242); assay: ATG_Myb_CIS: Attagene CIS-FACTORIAL HepG2 Assay for human Myeloblastosis (Myb) Proto-Oncogene Transcription Factor (AID 2282986); details: HepG2 Attagene CIS-FACTORIAL Myb reporter transcription; actives raise or lower the signal
Method in brief: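 Fluorescence signals from capillary electrophoresis of RT-PCR-amplified reporter cDNA give the read-out. Cells: HepG2 transfected with multiple cis-regulated reporter units. Exposure lasts 24 hours; DMSO defines baseline for gain or loss of signal.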

[12] = molecular target: Nuclear respiratory factor 1 (Homo sapiens) (UniProt Q16656); assay: ATG_NRF1_CIS: Attagene CIS-FACTORIAL HepG2 Assay for human Nuclear Respiratory Factor 1 (NRF1) Orphan Gene (AID 2282987); details: HepG2 NRF1 cis-element reporter, Attagene multiplex; actives raise or lower the signal
Method in brief: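 Transcriptional reporter readout, one component of a 52-endpoint multiplexed HepG2 panel. Exposure 24 h; mRNA detected via RT-PCR and fluorescent capillary electrophoresis; fitting in both directions against DMSO.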

[13] = molecular target: Estrogen receptor (Homo sapiens) (UniProt P03372); assay: ATG_ERa_TRANS: Attagene TRANS-FACTORIAL HepG2 Assay for human Estrogen Receptor alpha (ERa) (AID 2282970; active = hit-call score of the fitted dose curve at least 0.9, where 1 is the maximum); details: HepG2 Attagene TRANS ERa GAL4 reporter, mRNA
Method in brief: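 Reporter transcripts were measured 24 h after dosing by RT-PCR with fluorescent primer extension and capillary electrophoresis. The system is transiently transfected HepG2 expressing exogenous NR-Gal4 chimeras driving GAL4-UAS reporters; DMSO is the baseline.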

[14] = molecular target: Oxysterols receptor LXR-beta (Homo sapiens) (UniProt P55055); assay: ATG_LXRb_TRANS: Attagene TRANS-FACTORIAL HepG2 Assay for human Liver X Receptor beta (LXRb) (AID 2282981; active = hit-call score of the fitted dose curve at least 0.9, where 1 is the maximum); details: HepG2 Attagene TRANS GAL4-LXRb reporter, mRNA
Method in brief: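 Liver-derived HepG2 cells transfected with Gal4-responsive reporters were dosed for 24 h. Activation was scored as rise in reporter mRNA, by RT-PCR and capillary electrophoresis, above DMSO baseline.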

[15] = molecular target: Hepatocyte nuclear factor 4-alpha (Homo sapiens) (UniProt P41235); assay: ATG_HNF4a_TRANS: Attagene TRANS-FACTORIAL HepG2 Assay for human Hepatocyte Nuclear Factor 4 alpha (HNF4a) (AID 2282982; active = hit-call score of the fitted dose curve at least 0.9, where 1 is the maximum); details: HepG2 HNF4a transactivation reporter, mRNA readout
Method in brief: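 Using HepG2 liver cells transfected with GAL4-UAS reporter units, chemical-induced mRNA increases were assessed after 24 hours. Fluorescent RT-PCR fragments were separated by capillary electrophoresis and compared with DMSO negative controls.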

[16] = molecular target: Nuclear receptor subfamily 4 group A member 2 (Homo sapiens) (UniProt P43354); assay: ATG_NURR1_TRANS: Attagene TRANS-FACTORIAL HepG2 Assay for human Nuclear Receptor Related Protein 1 (NURR1) (AID 2282985; active = hit-call score of the fitted dose curve at least 0.9, where 1 is the maximum); details: HepG2 Attagene TRANS reporter, mRNA readout
Method in brief: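 Chimeric NR-Gal4 proteins were expressed in human HepG2 cells bearing GAL4-UAS reporter units, and induced reporter mRNA was quantified 24 h post-dosing by RT-PCR and capillary electrophoresis.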

[17] = molecular target: Bile acid receptor (Homo sapiens) (UniProt Q96RI1); assay: ATG_FXR_TRANS: Attagene TRANS-FACTORIAL HepG2 Assay for Farnesoid X Receptor (FXR) (AID 2282979; active = hit-call score of the fitted dose curve at least 0.9, where 1 is the maximum;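 also: hits raise reporter mRNA above DMSO so AC50 marks FXR activation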); details: HepG2 Attagene TRANS FXR-GAL4 reporter transcription
Method in brief: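 Reporter transcripts from transfected HepG2 cells were measured 24 h after dosing, using RT-PCR with capillary electrophoresis of 6-FAM-labelled fragments. The read-out reflects activity of exogenous FXR-Gal4 chimera on GAL4-UAS units, with induction relative to DMSO.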

[18] = molecular target: Estrogen-related receptor gamma (Homo sapiens) (UniProt P62508); assay: ATG_ERRg_TRANS: Attagene TRANS-FACTORIAL HepG2 Assay for human Estrogen-Related Receptor gamma (ERRg) (AID 2282977; active = hit-call score of the fitted dose curve at least 0.9, where 1 is the maximum;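 also: hits increase reporter signal over DMSO so potencies reflect activators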); details: HepG2 Attagene TRANS reporter, ERRg transactivation
Method in brief: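 Readout: fluorescent reporter-mRNA fragments resolved by capillary electrophoresis after RT-PCR and HpaI cut. Cells: transiently transfected HepG2 carrying GAL4-UAS reporters driven by exogenous NR-Gal4 chimeras, dosed 24 h. Activity fitted upward relative to DMSO baseline.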

Measured: AC50

Nuclear respiratory factor 1 (Homo sapiens), sequence (Q16656 whole entry, looked up): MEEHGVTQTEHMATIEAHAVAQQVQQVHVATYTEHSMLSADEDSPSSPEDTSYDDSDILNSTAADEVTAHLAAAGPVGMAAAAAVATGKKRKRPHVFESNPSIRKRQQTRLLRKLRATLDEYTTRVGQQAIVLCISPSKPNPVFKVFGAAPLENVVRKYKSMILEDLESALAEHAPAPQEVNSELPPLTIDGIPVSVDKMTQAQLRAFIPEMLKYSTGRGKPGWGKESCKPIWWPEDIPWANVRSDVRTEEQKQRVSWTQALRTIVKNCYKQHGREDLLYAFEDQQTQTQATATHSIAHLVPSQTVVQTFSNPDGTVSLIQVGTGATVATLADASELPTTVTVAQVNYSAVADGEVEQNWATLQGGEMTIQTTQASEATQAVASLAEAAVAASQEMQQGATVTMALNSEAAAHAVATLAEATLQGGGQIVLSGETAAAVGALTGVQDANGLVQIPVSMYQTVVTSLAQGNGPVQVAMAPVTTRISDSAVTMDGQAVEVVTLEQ
Steroid hormone receptor ERR1 (Homo sapiens), sequence (P11474 whole entry, looked up, the tested form may be a part): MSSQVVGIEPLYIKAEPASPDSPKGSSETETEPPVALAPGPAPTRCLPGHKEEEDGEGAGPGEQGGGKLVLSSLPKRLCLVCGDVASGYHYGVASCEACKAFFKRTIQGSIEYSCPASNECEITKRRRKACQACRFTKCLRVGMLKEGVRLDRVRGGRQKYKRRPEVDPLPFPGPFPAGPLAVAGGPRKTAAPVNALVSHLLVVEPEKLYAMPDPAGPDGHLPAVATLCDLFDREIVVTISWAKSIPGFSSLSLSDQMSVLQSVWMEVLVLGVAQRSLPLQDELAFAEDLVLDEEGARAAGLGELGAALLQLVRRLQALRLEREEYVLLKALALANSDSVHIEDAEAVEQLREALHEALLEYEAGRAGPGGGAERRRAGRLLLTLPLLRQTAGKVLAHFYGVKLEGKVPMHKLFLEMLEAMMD
X-box-binding protein 1 (Homo sapiens), sequence (P17861 whole entry, looked up, the tested form may be a part): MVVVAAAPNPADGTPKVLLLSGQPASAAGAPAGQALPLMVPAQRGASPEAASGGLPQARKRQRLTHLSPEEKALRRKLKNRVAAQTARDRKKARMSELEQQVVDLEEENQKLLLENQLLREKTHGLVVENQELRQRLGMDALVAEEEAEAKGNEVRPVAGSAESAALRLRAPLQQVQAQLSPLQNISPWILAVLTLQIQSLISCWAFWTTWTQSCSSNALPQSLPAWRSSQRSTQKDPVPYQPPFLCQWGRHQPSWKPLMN
Glucocorticoid receptor (Homo sapiens), sequence (P04150 whole entry, looked up, the tested form may be a part): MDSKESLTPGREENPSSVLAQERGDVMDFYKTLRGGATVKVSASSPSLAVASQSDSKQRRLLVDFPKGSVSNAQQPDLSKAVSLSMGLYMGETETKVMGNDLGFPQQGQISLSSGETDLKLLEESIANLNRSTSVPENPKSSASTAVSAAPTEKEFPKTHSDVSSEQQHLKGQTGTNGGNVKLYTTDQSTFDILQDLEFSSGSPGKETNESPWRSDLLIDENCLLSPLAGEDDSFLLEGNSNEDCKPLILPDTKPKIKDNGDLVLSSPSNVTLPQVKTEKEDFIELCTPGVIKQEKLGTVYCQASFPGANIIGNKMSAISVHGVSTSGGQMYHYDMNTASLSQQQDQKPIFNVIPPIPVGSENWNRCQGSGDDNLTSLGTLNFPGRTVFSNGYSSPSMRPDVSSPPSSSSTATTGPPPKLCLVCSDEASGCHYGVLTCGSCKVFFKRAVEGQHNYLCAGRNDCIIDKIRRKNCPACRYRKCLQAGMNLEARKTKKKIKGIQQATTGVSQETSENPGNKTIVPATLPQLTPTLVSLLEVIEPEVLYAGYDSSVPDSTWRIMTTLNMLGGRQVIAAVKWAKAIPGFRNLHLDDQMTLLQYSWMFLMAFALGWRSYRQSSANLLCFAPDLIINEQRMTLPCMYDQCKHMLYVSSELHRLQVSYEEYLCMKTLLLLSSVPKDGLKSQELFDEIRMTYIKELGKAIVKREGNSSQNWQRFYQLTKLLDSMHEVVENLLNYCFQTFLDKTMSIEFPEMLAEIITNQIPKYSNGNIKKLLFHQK
Transcriptional activator Myb (Homo sapiens), sequence (P10242 whole entry, looked up): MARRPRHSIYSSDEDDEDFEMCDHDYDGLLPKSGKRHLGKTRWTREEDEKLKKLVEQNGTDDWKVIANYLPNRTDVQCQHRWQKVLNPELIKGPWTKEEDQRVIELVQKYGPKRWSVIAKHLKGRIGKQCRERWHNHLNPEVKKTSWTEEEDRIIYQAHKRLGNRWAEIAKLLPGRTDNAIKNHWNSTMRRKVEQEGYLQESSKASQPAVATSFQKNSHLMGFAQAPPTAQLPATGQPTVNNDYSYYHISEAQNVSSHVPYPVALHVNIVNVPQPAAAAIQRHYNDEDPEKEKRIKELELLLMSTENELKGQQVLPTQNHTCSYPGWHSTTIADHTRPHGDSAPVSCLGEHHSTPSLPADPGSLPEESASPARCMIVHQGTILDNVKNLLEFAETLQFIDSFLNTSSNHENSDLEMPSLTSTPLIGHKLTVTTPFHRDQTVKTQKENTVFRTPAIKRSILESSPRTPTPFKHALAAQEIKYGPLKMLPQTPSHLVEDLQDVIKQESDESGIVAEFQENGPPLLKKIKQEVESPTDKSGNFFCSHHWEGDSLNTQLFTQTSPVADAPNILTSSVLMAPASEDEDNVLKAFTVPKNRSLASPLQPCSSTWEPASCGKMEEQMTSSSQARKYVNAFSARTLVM
Hepatocyte nuclear factor 4-alpha (Homo sapiens), sequence (P41235 whole entry, looked up, the tested form may be a part): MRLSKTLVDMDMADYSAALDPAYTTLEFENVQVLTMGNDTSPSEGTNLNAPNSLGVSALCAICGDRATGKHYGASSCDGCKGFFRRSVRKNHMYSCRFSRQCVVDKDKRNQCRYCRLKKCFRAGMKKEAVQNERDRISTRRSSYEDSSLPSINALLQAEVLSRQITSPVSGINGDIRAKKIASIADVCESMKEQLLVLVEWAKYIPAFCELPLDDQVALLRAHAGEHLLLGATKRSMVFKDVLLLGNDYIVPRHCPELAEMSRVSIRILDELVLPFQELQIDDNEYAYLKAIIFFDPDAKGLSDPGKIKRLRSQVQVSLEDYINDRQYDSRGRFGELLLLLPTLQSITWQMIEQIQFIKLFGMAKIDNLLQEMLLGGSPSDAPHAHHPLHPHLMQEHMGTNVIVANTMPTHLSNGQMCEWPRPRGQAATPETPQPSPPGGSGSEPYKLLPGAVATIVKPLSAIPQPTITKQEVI
Estrogen receptor (Homo sapiens), sequence (P03372 whole entry, looked up, the tested form may be a part): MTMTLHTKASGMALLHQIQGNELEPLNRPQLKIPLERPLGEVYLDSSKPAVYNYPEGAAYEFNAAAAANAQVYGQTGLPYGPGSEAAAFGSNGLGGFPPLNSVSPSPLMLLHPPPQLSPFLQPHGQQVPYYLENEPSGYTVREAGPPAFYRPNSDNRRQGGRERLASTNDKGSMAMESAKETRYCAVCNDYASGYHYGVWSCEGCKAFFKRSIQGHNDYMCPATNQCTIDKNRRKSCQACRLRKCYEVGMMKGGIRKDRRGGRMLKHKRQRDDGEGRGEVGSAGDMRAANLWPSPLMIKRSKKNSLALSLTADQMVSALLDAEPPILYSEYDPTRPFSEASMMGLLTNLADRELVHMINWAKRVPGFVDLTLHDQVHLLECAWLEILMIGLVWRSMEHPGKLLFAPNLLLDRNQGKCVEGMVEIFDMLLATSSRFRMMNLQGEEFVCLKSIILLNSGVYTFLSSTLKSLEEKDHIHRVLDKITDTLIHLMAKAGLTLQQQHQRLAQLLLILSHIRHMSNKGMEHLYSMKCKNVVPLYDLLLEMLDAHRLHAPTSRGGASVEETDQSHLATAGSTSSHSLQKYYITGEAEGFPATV
Oxysterols receptor LXR-beta (Homo sapiens), sequence (P55055 whole entry, looked up, the tested form may be a part): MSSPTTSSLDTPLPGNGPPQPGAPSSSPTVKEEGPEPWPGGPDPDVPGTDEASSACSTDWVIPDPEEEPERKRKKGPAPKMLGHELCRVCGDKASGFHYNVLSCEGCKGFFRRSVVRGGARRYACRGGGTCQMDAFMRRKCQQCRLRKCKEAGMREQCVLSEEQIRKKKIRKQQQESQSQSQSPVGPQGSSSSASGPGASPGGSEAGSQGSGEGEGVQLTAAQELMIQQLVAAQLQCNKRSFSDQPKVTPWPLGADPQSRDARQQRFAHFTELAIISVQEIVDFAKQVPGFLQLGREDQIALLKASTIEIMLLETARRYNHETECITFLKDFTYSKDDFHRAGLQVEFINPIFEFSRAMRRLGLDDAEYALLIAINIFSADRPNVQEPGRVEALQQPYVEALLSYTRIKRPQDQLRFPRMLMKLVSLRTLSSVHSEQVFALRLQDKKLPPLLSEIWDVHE
Nuclear receptor subfamily 4 group A member 2 (Homo sapiens), sequence (P43354 whole entry, looked up, the tested form may be a part): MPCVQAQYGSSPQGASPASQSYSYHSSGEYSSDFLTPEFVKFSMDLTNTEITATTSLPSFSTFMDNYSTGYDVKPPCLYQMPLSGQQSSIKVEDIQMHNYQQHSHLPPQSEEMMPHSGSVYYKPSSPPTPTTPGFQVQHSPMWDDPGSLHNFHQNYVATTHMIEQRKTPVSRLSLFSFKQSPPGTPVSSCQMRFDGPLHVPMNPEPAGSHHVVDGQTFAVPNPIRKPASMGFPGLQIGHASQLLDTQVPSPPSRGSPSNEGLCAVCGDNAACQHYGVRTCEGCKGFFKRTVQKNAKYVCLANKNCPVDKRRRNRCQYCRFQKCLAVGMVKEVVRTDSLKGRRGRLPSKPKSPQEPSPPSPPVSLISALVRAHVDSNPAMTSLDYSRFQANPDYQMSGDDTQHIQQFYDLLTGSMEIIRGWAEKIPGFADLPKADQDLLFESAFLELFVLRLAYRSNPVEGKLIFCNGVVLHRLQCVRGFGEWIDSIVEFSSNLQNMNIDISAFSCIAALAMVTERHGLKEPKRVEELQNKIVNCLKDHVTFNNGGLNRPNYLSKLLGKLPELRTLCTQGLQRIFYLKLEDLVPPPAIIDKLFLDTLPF

CCCCCCCCCCCSCC(=O)O
active: [1] 100 µM | [2] 100 µM | [3] 80.2 µM | [5] 100 µM | [12] 77.7 µM
inactive: [4] | [6] | [7] | [8] | [9] | [10] | [11]

CC(C)(c1cc(Br)c(OCCO)c(Br)c1)c1cc(Br)c(OCCO)c(Br)c1
active: [1] 27 µM | [3] 1.22 µM | [5] 30.1 µM | [16] 21.5 µM | [12] 46.7 µM
inactive: [2] | [13] | [6] | [14] | [15] | [10] | [11]

CC(=O)c1ccc2c(c1)CCCC2
inactive: [1] | [2] | [3] | [13] | [5] | [6] | [8] | [14] | [10] | [11] | [12]

c1ccc(CNCc2ccccc2)cc1
inactive: [1] | [2] | [3] | [13] | [5] | [7] | [14] | [9] | [11] | [12]

CC(C)COC(=O)C=Cc1ccccc1
inactive: [1] | [2] | [3] | [5] | [7] | [17] | [14] | [9] | [16] | [11] | [12]
active: [13] 71.6 µM

CCCOC(=O)CCCCC(=O)OCCC
inactive: [1] | [2] | [3] | [4] | [5] | [6] | [7] | [18] | [14] | [15] | [10] | [16] | [11] | [12]

Cc1cc(O)c(Cl)c(C)c1Cl
active: [13] 26.8 µM
inactive: [1] | [2] | [3] | [5] | [14] | [15] | [9] | [11] | [12]

O=C1CCC(=O)N1Cl
inactive: [1] | [2] | [3] | [5] | [6] | [7] | [14] | [15] | [9] | [10] | [16] | [11] | [12]

C=COCCCC
inactive: [1] | [2] | [3] | [5] | [6] | [7] | [17] | [11] | [12]

O=C(C(Cl)Cl)N1CCOC12CCCCC2
inactive: [1] | [2] | [3] | [5] | [6] | [17] | [14] | [15] | [10] | [11] | [12]

O=C(O)CCCCCCCCCC(=O)O
inactive: [1] | [2] | [3] | [4] | [5] | [7] | [18] | [8] | [14] | [15] | [9] | [10] | [16] | [11] | [12]
